Source: PubChem BioAssay
Activity calls are given as the source filed them.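 How the source made its calls, unless noted: active means inhibition above 20% together with a positive visual image hit; inconclusive means visual image hit but inhibition not above 20%; inactive means no visual image hit.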

Assays:
[1] = inhibitors of TNFa-induced NFkB p65 translocation, primary screen, imaging, HUVEC, MLSMR starter and 10KST1 sets (AID 438); conditions: HUVEC TNFa-induced p65 nuclear translocation; cell count: measured here: nuclei count (cytotoxicity indicator), at 2.08 µM; inhibition: at 2 µM, stronger effect = higher value, 0% TNFa-plus-vehicle, 100% no-TNFa wells;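 further: compound added about 3h40 before a 20 min TNFalpha stimulation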;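 on inhibition: signal is the nuclear over cytoplasmic p65 intensity ratio per well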
[2] = reduction of polyQ htt aggregates in cells – imaging, exon1htt(103Q)mCFP cells, high-content imaging, primary screen (AID 483;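 active means visual image review flags a hit and inhibition of aggregation exceeds 20%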;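 further: compound exposure lasted 3 days before fixation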;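 on nuclei count: percent of the per-plate median nuclei count of sample wells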); conditions: exon1htt(103Q)mCFP cell line, aggregate imaging, at 2 µM; inhibition of aggregation: stronger effect = higher value; nuclei count: measured here: cell count, toxicity
[3] = endothelial E-selectin expression blockers – imaging, HUVEC, immunofluorescence, MLSMR starter and 10KST1 sets, primary screen (AID 487;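 active means visually confirmed hit in the image check and inhibition above 20%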;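 on inhibition: signal is fraction of cell area covered by stained E-selectin grains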;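 on nuclei count: 100% = median nuclei count of all wells on the same plate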); conditions: HUVEC TNFalpha-induced E-selectin immunofluorescence imaging, at 2 µM; inhibition: stronger effect = higher value; nuclei count: measured here: cell number, toxicity
[4] = target: Voltage-gated potassium channel subunit beta-2 (Rattus norvegicus) (UniProt P62483); test: inhibitors of rat Kvbeta2 reductase activity – biochemical, NADPH fluorescence, primary screen (AID 622;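 active means fluorescence slope higher than the sample average by over 3 SD, cut at about -0.22 in these data, passing the limit was not always enough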;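 further: slope of raw intensity against log time taken from 70 to 1610 s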); conditions: recombinant KvBeta, 4-cyanobenzaldehyde reduction, at 10 µM, stronger effect = higher value
Sequence of Voltage-gated potassium channel subunit beta-2 (Rattus norvegicus) (P62483 whole entry, looked up): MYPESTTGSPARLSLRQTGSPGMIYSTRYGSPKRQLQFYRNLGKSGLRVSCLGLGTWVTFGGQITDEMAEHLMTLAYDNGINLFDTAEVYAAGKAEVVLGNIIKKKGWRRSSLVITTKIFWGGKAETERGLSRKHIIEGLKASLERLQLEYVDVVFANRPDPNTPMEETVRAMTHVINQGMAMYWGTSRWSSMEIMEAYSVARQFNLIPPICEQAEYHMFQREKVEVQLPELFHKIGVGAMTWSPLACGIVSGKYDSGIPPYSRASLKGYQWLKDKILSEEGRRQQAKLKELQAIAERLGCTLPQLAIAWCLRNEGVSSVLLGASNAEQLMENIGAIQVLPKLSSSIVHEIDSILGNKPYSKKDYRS

[5] = target: Voltage-gated potassium channel subunit beta-2 (Rattus norvegicus) (UniProt P62483); test: enhancers of rat Kvbeta2 NADPH turnover – biochemical, NADPH fluorescence, primary screen (AID 623;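 active means NADPH fluorescence slope more negative than the mean of all samples by about 3 SD, 99.7% confidence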;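 further: fluorescence intensity change per second fitted from 20 to 320 s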); conditions: Recombinant KvBeta, NADPH fluorescence decrease slope, 10 min; at 10 µM; stronger effect = lower value
[6] = target: Alpha-2C adrenergic receptor (Homo sapiens) (UniProt P18825); test: compounds altering alpha2C-coupled GIRK flux – cell-based, HEK293 alpha2C/GIRK1/2, thallium flux, primary screen (AID 624;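 active means fluorescence slope after compound addition differing from the mean of all screened samples at 99.7% confidence, in either direction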;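 further: slope of fluorescence ratio to pre-addition baseline per second over 15 to 24 s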); conditions: thallium flux BTC fluorescence, at 10 µM, actives lie on both sides
Sequence of Alpha-2C adrenergic receptor (Homo sapiens) (P18825 whole entry, looked up): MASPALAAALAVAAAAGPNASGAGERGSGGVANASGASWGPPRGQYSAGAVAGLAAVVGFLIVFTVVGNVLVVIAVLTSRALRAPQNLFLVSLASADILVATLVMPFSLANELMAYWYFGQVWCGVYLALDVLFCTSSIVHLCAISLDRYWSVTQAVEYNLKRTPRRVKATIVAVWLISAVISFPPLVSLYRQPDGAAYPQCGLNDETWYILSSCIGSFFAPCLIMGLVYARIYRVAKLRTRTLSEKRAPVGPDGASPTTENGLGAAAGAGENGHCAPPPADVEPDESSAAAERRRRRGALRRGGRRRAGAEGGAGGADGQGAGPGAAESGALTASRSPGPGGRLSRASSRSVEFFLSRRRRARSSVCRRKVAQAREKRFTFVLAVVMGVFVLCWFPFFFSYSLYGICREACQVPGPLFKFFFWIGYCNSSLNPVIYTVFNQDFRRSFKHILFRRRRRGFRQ

[7] = blockers of RIG-like receptor reporter activation – cell-based, Sendai virus stimulus, luciferase, 10K MLSCN set, TLR/RLR signaling modifier project, primary screen (AID 602276;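 active means inhibition at or above 50% at 10 µM; inactive means inhibition below 50%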;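 further: firefly luciferase from ISG56 promoter only with Renilla not read in this screen; 0% = Sendai virus plus DMSO and 100% = medium plus DMSO without virus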); conditions: HEK293 RL24 IRF3 luciferase reporter, at 10 µM, stronger effect = higher value
[8] = TLR3 IRF3 reporter activation blockers – cell-based, poly I:C stimulus, luciferase, 10K MLSCN set, primary screen (AID 602277;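 active means inhibition of the reporter signal at or above 50%; inactive means inhibition below 50%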); conditions: HEK293-TLR3 RL24 IRF3 luciferase reporter, at 10 µM, stronger effect = higher value

COc1cccc(-c2nc(CSCC(=O)N3CCc4ccccc43)c(C)o2)c1
cell count [1]: 326 | inhibition [1]: 8.5% (inactive) | inhibition of aggregation [2]: -5.9% (inactive) | nuclei count [2]: 108% | inhibition [3]: 22.5% (inactive) | nuclei count [3]: 108% | fluorescence slope [4]: -0.432 (inactive) | NADPH fluorescence slope [5]: 2.9e-06 (inactive) | slope [6]: 0.00374 (inactive) | inhibition [7]: -10.3% (inactive) | inhibition [8]: -34.4% (inactive)

O=C(Cn1c(=O)oc2ccccc21)Nc1ccc(S(=O)(=O)N2CCCCC2)cc1
cell count [1]: 392 | inhibition [1]: 0.3% (inactive) | inhibition of aggregation [2]: -5.3% (inactive) | nuclei count [2]: 89.6% | inhibition [3]: -75.3% (inactive) | nuclei count [3]: 126% | fluorescence slope [4]: -0.504 (inactive) | NADPH fluorescence slope [5]: -2.7e-05 (inactive) | slope [6]: 0.00415 (inactive) | inhibition [7]: 7.3% (inactive) | inhibition [8]: 14.4% (inactive)

CC(C)(C)NC(=O)CSc1nnc(-c2ccccn2)n1-c1ccccc1
cell count [1]: 588 | inhibition [1]: -10.6% (inactive) | inhibition of aggregation [2]: -12.9% (inactive) | nuclei count [2]: 86.7% | inhibition [3]: -36.6% (inactive) | nuclei count [3]: 122% | fluorescence slope [4]: -0.587 (inactive) | NADPH fluorescence slope [5]: -2e-05 (inactive) | slope [6]: 0.00702 (inactive) | inhibition [7]: -7.01% (inactive) | inhibition [8]: 26.8% (inactive)

Cc1csc(NC(=O)CSc2nnc(Cc3cccn3C)n2-c2ccc(F)cc2)n1
cell count [1]: 688 | inhibition [1]: -3.4% (inactive) | inhibition of aggregation [2]: 12.8% (inactive) | nuclei count [2]: 74% | inhibition [3]: -48.6% (inactive) | nuclei count [3]: 105% | fluorescence slope [4]: -0.57 (inactive) | NADPH fluorescence slope [5]: 2e-05 (inactive) | slope [6]: 0.00588 (inactive) | inhibition [7]: -11.3% (inactive) | inhibition [8]: 8.94% (inactive)

CCOC(=O)c1[nH]c2ccccc2c1NC(=O)C(CC)CC
cell count [1]: 689 | inhibition [1]: -10.7% (inactive) | inhibition of aggregation [2]: -18.7% (inactive) | nuclei count [2]: 118% | inhibition [3]: -11% (inactive) | nuclei count [3]: 107% | fluorescence slope [4]: -0.466 (inactive) | NADPH fluorescence slope [5]: -3.3e-05 (inactive) | slope [6]: 0.00668 (inactive) | inhibition [7]: 12.4% (inactive) | inhibition [8]: 40.3% (inactive)

CCOC(=O)C1=C(C)Nc2nc(SCC(=O)OC)nn2C1c1cc(F)cc(F)c1 (stereo not drawn)
cell count [1]: 432 | inhibition [1]: -15.7% (inactive) | inhibition of aggregation [2]: -6.3% (inactive) | nuclei count [2]: 96.1% | inhibition [3]: 1% (inactive) | nuclei count [3]: 96% | fluorescence slope [4]: -0.592 (inactive) | NADPH fluorescence slope [5]: -3.9e-05 (inactive) | slope [6]: 0.00688 (inactive) | inhibition [7]: 2.11% (inactive) | inhibition [8]: 8.56% (inactive)

COc1cc(OC)c2c(c1)OC(c1ccc(OC)c(OC)c1)C(O)C2=O (stereo not drawn)
cell count [1]: 524 | inhibition [1]: 2.6% (inactive) | inhibition of aggregation [2]: -8.9% (inactive) | nuclei count [2]: 104% | inhibition [3]: -60% (inactive) | nuclei count [3]: 115% | fluorescence slope [4]: -0.5 (inactive) | NADPH fluorescence slope [5]: -2.5e-05 (inactive) | slope [6]: 0.00643 (inactive) | inhibition [7]: 10.3% (inactive) | inhibition [8]: 3.76% (inactive)

Cc1ccc(-n2ncc3c(N4CCCC(C)C4)ncnc32)c(C)c1 (stereo not drawn)
cell count [1]: 558 | inhibition [1]: 8% (inactive) | inhibition of aggregation [2]: 10.5% (inactive) | nuclei count [2]: 85.8% | inhibition [3]: 3.1% (inactive) | nuclei count [3]: 93.2% | fluorescence slope [4]: -0.527 (inactive) | NADPH fluorescence slope [5]: -3.3e-05 (inactive) | slope [6]: 0.00664 (inactive) | inhibition [7]: -57.7% (inactive) | inhibition [8]: -125% (inactive)

O=C(CCOc1ccccc1)NCc1ccccc1
cell count [1]: 729 | inhibition [1]: -17.6% (inactive) | inhibition of aggregation [2]: -3.7% (inactive) | nuclei count [2]: 97.3% | inhibition [3]: 12.7% (inactive) | nuclei count [3]: 114% | fluorescence slope [4]: -0.559 (inactive) | NADPH fluorescence slope [5]: 7.4e-05 (inactive) | slope [6]: 0.00548 (inactive) | inhibition [7]: 11.5% (inactive) | inhibition [8]: 12.3% (inactive)

Cn1c2c(c(=O)n(C)c1=O)C(c1cccc(Br)c1)C1C(=O)c3ccccc3C1=N2 (stereo not drawn)
cell count [1]: 720 | inhibition [1]: -5.8% (inactive) | inhibition of aggregation [2]: 2.7% (inactive) | nuclei count [2]: 110% | inhibition [3]: 3.3% (inactive) | nuclei count [3]: 109% | fluorescence slope [4]: -0.585 (inactive) | NADPH fluorescence slope [5]: -6.2e-05 (inactive) | slope [6]: 0.00438 (inactive) | inhibition [7]: 8.12% (inactive) | inhibition [8]: 12.5% (inactive)

Cn1c(=O)c2nc(Cl)n(Cc3ccc(Cl)cc3Cl)c2n(C)c1=O
cell count [1]: 719 | inhibition [1]: -22.4% (inactive) | inhibition of aggregation [2]: 11.5% (inactive) | nuclei count [2]: 89.6% | inhibition [3]: -7.8% (inactive) | nuclei count [3]: 110% | fluorescence slope [4]: -0.514 (inactive) | NADPH fluorescence slope [5]: -4.5e-05 (inactive) | slope [6]: 0.00452 (inactive) | inhibition [7]: 21.4% (inactive) | inhibition [8]: 23.2% (inactive)

Cc1ccccc1Cc1c(C)nc2c(C(=O)N3CCN(Cc4ccc5c(c4)OCO5)CC3)cnn2c1C
cell count [1]: 631 | inhibition [1]: -4.4% (inactive) | inhibition of aggregation [2]: 19.5% (inactive) | nuclei count [2]: 132% | inhibition [3]: -11.8% (inactive) | nuclei count [3]: 95.4% | fluorescence slope [4]: -0.415 (inactive) | NADPH fluorescence slope [5]: -1.3e-05 (inactive) | slope [6]: 0.00443 (inactive) | inhibition [7]: 10.8% (inactive) | inhibition [8]: 27.9% (inactive)

O=C(NCC(=O)N(c1ccc2c(c1)OCCO2)C(C(=O)NC1CCCC1)c1ccco1)c1ccco1 (stereo not drawn)
cell count [1]: 245 | inhibition [1]: 17.9% (inactive) | inhibition of aggregation [2]: -23.9% (inactive) | nuclei count [2]: 83.9% | inhibition [3]: 20.3% (inactive) | nuclei count [3]: 95.6% | fluorescence slope [4]: -0.409 (inactive) | NADPH fluorescence slope [5]: 3.7e-05 (inactive) | slope [6]: 0.00578 (inactive) | inhibition [7]: -2.48% (inactive) | inhibition [8]: -2.78% (inactive)
